# Measured values from the supplement of paper PMC9254222.
# The full ranking holds about 1,100 compounds; the median of “Renilla luciferase signal (cell health) relative to plate median” is about 0.97, and the highest 2% start at about 1.6. The sample as a whole holds a higher share of the highest values than the screen did.
# Test system: HEK293T (UBE3A T485A transfected, BAR Wnt reporter)
# Experiment: Renilla luciferase signal (cell health) relative to plate median (fold (linear ratio)); higher = higher Renilla signal
# Conditions: 24 h
# Outline: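 Chemicals at 0.01–100 uM were left on transfected HEK293T cells for 24 h, after a four-hour wait following transfection. The cells held a BAR firefly luciferase Wnt reporter, TK-Renilla and an expression plasmid. Wnt activity, as the firefly/Renilla ratio from a Dual-Glo luciferase readout, and cell health, as raw Renilla, were median-centred within each plate. Results average four biological replicates.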
Structure (SMILES),Renilla luciferase signal (concentration: 0.01 uM),Renilla luciferase signal (concentration: 0.1 uM),Renilla luciferase signal (concentration: 1 uM),Renilla luciferase signal (concentration: 10 uM),Renilla luciferase signal (concentration: 100 uM)
COc1nc(NC(C)C)nc(NC(C)C)n1 [Prometon],0.865,0.628,0.707,1.02,1.41
O=[N+]([O-])c1ccc(Cl)cc1 [1-Chloro-4-nitrobenzene],–,0.98,0.976,0.993,1.1
Oc1ccccc1-c1ccccc1 [2-Phenylphenol],1.08,1.08,0.948,1.01,0.987
O=C(NC(=O)c1cc(F)c(F)cc1Cl)Nc1cc(F)ccc1N1CCC(C(=O)O)CC1,–,0.8,0.813,0.797,0.641
CCN(CC)N=O [N-Nitrosodiethylamine],–,1.02,0.957,1.07,1.08
CCOP(=S)(OCC)Oc1ccc([N+](=O)[O-])cc1 [Parathion],1.03,1.13,1.04,1.11,1.36
C[C@@H]1C[C@@H]([C@H](O)CC2CC(=O)NC(=O)C2)C(=O)[C@@H](C)C1 [Cycloheximide],–,0.674,0.0448,0.0298,0.0285
Cc1ccc(N)cc1 [4-Methylaniline],–,0.71,0.873,0.684,0.856
CCOP(=S)(OCC)Oc1ccc2c(C)c(Cl)c(=O)oc2c1 [Coumaphos],1.01,1.11,1,1.04,0.717
CCOP(=S)(OCC)SCn1c(=O)oc2cc(Cl)ccc21 [Phosalone],0.915,1.15,1.1,1.11,0.931
C=CC1(C)OC(=O)N(c2cc(Cl)cc(Cl)c2)C1=O (configuration not stated) [Vinclozolin],1.03,0.904,1.09,1.28,2.37
OCCOc1ccccc1 [2-Phenoxyethanol],0.629,0.856,0.906,0.983,1.74
CN(C)c1ccc(C(=O)c2ccc(N(C)C)cc2)cc1 [Michler's ketone],–,1.09,1.03,0.702,0.267
CNC(=O)Oc1ccccc1OC(C)C [Propoxur],0.908,0.899,0.869,0.843,1.18
COCc1cnc(C2=NC(C)(C(C)C)C(=O)N2)c(C(=O)O)c1 (configuration not stated) [Imazamox],0.649,0.799,0.965,0.977,2.3
O=C(O)CCCOc1ccc(Cl)cc1Cl,1.02,0.895,0.898,0.957,1.44
ClC(Cl)(Cl)c1ccccc1 [Benzotrichloride],–,0.82,0.9,0.872,1.04
CN(C)C(=S)[S-].[Na+] [Sodium dimethyldithiocarbamate],–,0.974,1.07,0.874,1.06
CNC(=O)/C=C(\C)OP(=O)(OC)OC [Monocrotophos],0.824,0.815,0.785,0.826,1.45
"O=C(O)COc1ccc(Cl)cc1Cl [2,4-Dichlorophenoxyacetic acid]",1.31,1,0.995,1.02,1.69
CCC[CH2][Sn]([Cl])([CH2]CCC)[CH2]CCC [Tributyltin chloride],–,0.598,0.574,0.235,0.0217

Structure (SMILES),Renilla luciferase signal (concentration: 0.01 uM),Renilla luciferase signal (concentration: 0.1 uM),Renilla luciferase signal (concentration: 1 uM),Renilla luciferase signal (concentration: 10 uM),Renilla luciferase signal (concentration: 100 uM)
NS(=O)(=O)C(F)(F)C(F)(F)C(F)(F)C(F)(F)C(F)(F)C(F)(F)C(F)(F)C(F)(F)F,–,0.448,0.567,0.447,0.0943
"CCN(CC)c1ccccc1 [N,N-Diethylaniline]",–,1.07,1.06,1.09,1.47
CCC(C)C1OC2(C=CC1C)CC1CC(CC=C(C)C(OC3CC(OC)C(OC4CC(OC)C([NH2+]C)C(C)O4)C(C)O3)C(C)C=CC=C3COC4C(O)C(C)=CC(C(=O)O1)C34O)O2.O=C([O-])c1ccccc1 (configuration not stated) [Emamectin benzoate],1.02,1.08,0.877,0.0929,0.0231
O=C(O)C(F)(F)C(F)(F)C(F)(F)C(F)(F)C(F)(F)C(F)(F)C(F)(F)C(F)(F)C(F)(F)C(F)(F)F [Perfluoroundecanoic acid],–,0.861,0.837,0.868,0.248
CSC1=N[C@@](C)(c2ccccc2)C(=O)N1Nc1ccccc1 [Fenamidone],0.641,0.774,0.785,0.525,0.165
O=C(O)C(F)(F)C(F)(F)C(F)(F)C(F)(F)C(F)(F)C(F)(F)C(F)(F)F,0.983,0.781,0.834,0.9,1.9
ClC(Cl)=C(c1ccc(Cl)cc1)c1ccc(Cl)cc1,–,0.978,1.09,1.13,1.33
CNC(=O)CSP(=S)(OC)OC [Dimethoate],1.22,0.985,0.987,1.12,1.67
CC1(c2ccc(Oc3ccccc3)cc2)OC(=O)N(Nc2ccccc2)C1=O (configuration not stated) [Famoxadone],1.07,1.08,1.07,0.383,1.15
"Clc1cccc(Cl)c1 [1,3-Dichlorobenzene]",–,0.976,1.06,1.08,1.26
CCCN(CCC)c1c([N+](=O)[O-])cc(S(N)(=O)=O)cc1[N+](=O)[O-] [Oryzalin],1.08,0.918,0.931,0.876,0.99
COP(N)(=O)SC (stereo not drawn) [Methamidophos],1.08,0.989,1.14,1.04,2.27
CCN(CC)c1nc(C)cc(OP(=S)(OC)OC)n1 [Pirimiphos-methyl],1.11,1.2,1,0.992,1.53
Oc1ccc2ccc3cccc4ccc1c2c34 [1-Hydroxypyrene],–,1.01,1.06,1.09,0.811
CCOC(=O)COc1cc(-c2nn(C)c(OC(F)F)c2Cl)c(F)cc1Cl [Pyraflufen-ethyl],0.786,0.651,0.92,0.846,1.17
NCCO.O=C(O)c1nc(Cl)ccc1Cl [Clopyralid-olamine],1.41,1.18,1.06,1.2,1.53
O=[N+]([O-])/N=C1\NCCN1Cc1ccc(Cl)nc1 [Imidacloprid],0.993,1.11,0.934,0.949,1.15
CCCCNC(=O)OCC#CI [3-Iodo-2-propynyl-N-butylcarbamate],0.922,0.986,0.947,0.822,0.0151
"Nc1ccc(Cl)cc1N [4-Chloro-1,2-diaminobenzene]",–,1.05,0.965,0.612,0.0486
O=C(Nc1ccc2[nH]ccc2c1)c1cc2cc(F)ccc2n1Cc1cccc(F)c1,–,1.07,1.02,0.543,0.0428
c1cc2c3c(cccc3c1)CC2 [Acenaphthene],–,1.17,1.26,1.14,1.68

Structure (SMILES),Renilla luciferase signal (concentration: 0.01 uM),Renilla luciferase signal (concentration: 0.1 uM),Renilla luciferase signal (concentration: 1 uM),Renilla luciferase signal (concentration: 10 uM),Renilla luciferase signal (concentration: 100 uM)
CCCCSP(=O)(SCCCC)SCCCC [Tribufos],1.14,0.609,0.976,0.82,0.728
"CCC(C)(C)c1ccc(O)c(C(C)(C)CC)c1 [2,4-Bis(2-methylbutan-2-yl)phenol]",–,1.05,1.07,0.955,1.13
CO/C=C(/C(=O)OC)c1ccccc1COc1cccc(C(F)(F)F)n1 [Picoxystrobin],–,0.76,0.879,0.82,0.465
CN(C)C(=O)Nc1cccc(C(F)(F)F)c1 [Fluometuron],1.01,0.858,0.955,0.915,1.74
Nc1cc(Cl)cc(C(=O)O)c1Cl [Chloramben],–,1.02,1.02,1.18,1.64
"Cc1ccc(N)cc1N [2,4-Diaminotoluene]",–,1.12,1.22,1.09,1.45
O=[As][O-].[Na+] [Sodium arsenite],0.746,0.622,0.288,0.0446,0.0136
"c1nc[nH]n1 [1H-1,2,4-Triazole]",–,0.873,0.956,0.885,1.12
O=C(O)C(F)(F)C(F)(F)C(F)(F)C(F)(F)C(F)(F)F,–,0.973,0.941,0.896,0.93
CCOP(=O)(OCC)Oc1nc(Cl)c(Cl)cc1Cl [Chlorpyrifos oxon],0.952,1.24,1.07,0.919,0.0737
Clc1ccc(C(Cl)(Cl)Cl)cc1 [4-Chlorobenzotrichloride],–,0.548,0.799,0.652,0.663
COc1cc(Cl)c(OC)cc1Cl [Chloroneb],0.913,0.991,1.07,1.06,1.91
CCNc1nc(Cl)nc(NC(C)C)n1 [Atrazine],0.72,0.693,0.877,0.729,1.18
"CC(O)CCO (configuration not stated) [1,3-Butanediol]",–,1.06,1.08,1.16,1.47
CC(Oc1cccc(Cl)c1)C(=O)O (stereo not drawn) [Cloprop],0.924,0.701,0.814,1.01,2.51
Nc1c(Cl)c(Cl)nc(C(=O)O)c1Cl [Picloram],1.22,0.925,1.11,1.09,1.33
CCC(C)c1ccc(O)cc1 (stereo not drawn) [4-(Butan-2-yl)phenol],–,1.03,1.04,0.967,1.21
CNC(=O)N(C)c1nnc(C(C)(C)C)s1 [Tebuthiuron],1.19,0.795,1.02,0.738,1.26
Cc1cc(Cl)ccc1OCC(=O)O,1.11,1.19,1.09,1.12,1.34
Cc1cnc(C2=NC(=O)C(C)(C(C)C)N2)c(C(=O)O)c1 (configuration not stated) [Imazapic],1.11,1.17,1.18,1.14,1.72
CCC(=O)C(CC(C)N(C)C)(c1ccccc1)c1ccccc1.Cl (configuration not stated) [Methadone hydrochloride],–,1.01,1.01,1.07,0.142
